Test results as given in ChEMBL document CHEMBL2218924, “A broad activity screen in support of a chemogenomic map for kinase signalling research and drug discovery” (Biochem J, 2013).

The molecules below were run against T1, Serine/threonine-protein kinase Nek2 (Homo sapiens) (UniProt P51955). Settings: at 10 µM.
T1 sequence (whole entry): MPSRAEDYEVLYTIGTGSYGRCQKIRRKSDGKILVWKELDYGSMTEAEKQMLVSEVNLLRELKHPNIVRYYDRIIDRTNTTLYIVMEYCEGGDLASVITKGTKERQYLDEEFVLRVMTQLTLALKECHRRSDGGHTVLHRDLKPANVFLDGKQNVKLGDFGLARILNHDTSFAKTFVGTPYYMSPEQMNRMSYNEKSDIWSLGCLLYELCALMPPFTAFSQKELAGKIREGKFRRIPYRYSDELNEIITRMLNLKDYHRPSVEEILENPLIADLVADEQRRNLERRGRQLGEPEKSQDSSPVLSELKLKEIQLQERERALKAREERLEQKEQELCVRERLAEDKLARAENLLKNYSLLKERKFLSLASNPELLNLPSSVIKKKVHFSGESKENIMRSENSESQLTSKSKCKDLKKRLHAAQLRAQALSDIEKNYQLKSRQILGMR
CO[C@H]1C[C@@H]2CC[C@@H](C)[C@@](O)(O2)C(=O)C(=O)N2CCCC[C@H]2C(=O)O[C@H]([C@H](C)C[C@@H]2CC[C@@H](O)[C@H](OC)C2)CC(=O)[C@H](C)/C=C(\C)[C@@H](O)[C@@H](OC)C(=O)[C@H](C)C[C@H](C)/C=C/C=C/C=C/1C gave a residual activity of 81%.
In the case of Nc1nc(Nc2ccc(S(N)(=O)=O)cc2)nn1C(=S)Nc1c(F)cccc1F, the residual activity is reported as 71%.
In the case of O=C1NC(=O)/C(=C\c2ccc3nccnc3c2)S1, the residual activity is reported as 86%.
COc1ccc(CNc2nc(N(CCO)CCO)nc3c2ncn3C(C)C)cc1 gave a residual activity of 85%.
COc1ccc(C(=O)Nc2sc3c(c2C(N)=O)CCCC3)cc1OC was tested, and the residual activity was 103%.
In the case of O=C(Nc1cccc(Nc2cc(Nc3cccc(C(F)(F)F)c3)ncn2)c1)C1CC1, the residual activity is reported as 96%.
Molecule Oc1ccc(Nc2nc(-c3ccc(Cl)cc3)cs2)cc1 has a residual activity of 97%.
In the case of COc1ccc(OC)c2c(=S)c3ccccc3[nH]c12, the residual activity is reported as 95%.
In the case of O=C1Nc2cc(Br)ccc2/C1=C1/Nc2ccccc2/C1=N\O, the residual activity is reported as 86%.
Molecule Nc1cccc(-c2cc3c(Oc4cccc(O)c4)ncnc3[nH]2)c1 has a residual activity of 71%.
In the case of Oc1n[nH]c2nnc(-c3c(-c4ccccc4)nn4ccccc34)cc12, the residual activity is reported as 93%.
Work on COc1cccc(-c2cc(=O)c3ccccc3o2)c1N yielded a residual activity of 102%.
Cc1nc2cc3nc(-c4cccs4)cnc3cc2n1C gave a residual activity of 103%.
Work on O=Nc1c(-c2c(O)[nH]c3ccccc23)[nH]c2ccccc12 yielded a residual activity of 83%.
Work on O=C1c2ccccc2-[n+]2ccc3c([nH]c4ccccc43)c21 yielded a residual activity of 87%.
In the case of CNc1cc2c(Nc3cccc(Br)c3)ncnc2cn1, the residual activity is reported as 109%.
O=c1cc(-c2cccc3c2Sc2ccccc2S3)oc(N2CCOCC2)c1 showed a residual activity of 92%.
C[C@@H](N)[C@H]1CC[C@H](C(=O)Nc2ccncc2)CC1 showed a residual activity of 102%.
In the case of Cc1nc(-c2ccccc2)c(-c2ccncc2)o1, the residual activity is reported as 102%.
CCC(=O)Nc1ccc2ncnc(Nc3cccc(Br)c3)c2c1 showed a residual activity of 99%.
Cn1cnc2cc3c(Nc4cccc(Br)c4)ncnc3cc21 gave a residual activity of 109%.
For CC(C)n1cnc2/c(=N/c3cccc(Cl)c3)nc(NCCO)[nH]c21, the residual activity was 64%.
Work on Oc1c2ccccc2c2c3c(cccc13)N=N2 yielded a residual activity of 81%.
Molecule COc1cc2ncnc(Nc3ccc(O)c(Br)c3)c2cc1OC has a residual activity of 83%.
In the case of N#C/C(=C(\N)Sc1ccc(N)cc1)c1ccccc1C(F)(F)F, the residual activity is reported as 91%.
CCOc1cc2ncnc(Nc3cccc(Br)c3)c2cc1OCC gave a residual activity of 93%.
For O=C1NC(=O)c2c1c1c3ccccc3[nH]c1c1[nH]c3cc(Br)ccc3c21, the residual activity was 88%.
CC#CC(=O)Nc1cc2c(Nc3ccc(F)c(Cl)c3)ncnc2cn1 showed a residual activity of 95%.
Molecule NC(=O)c1ccc2[nH]c(-c3ccc(Oc4ccc(Cl)cc4)cc3)nc2c1 has a residual activity of 82%.
For O=C(Nc1cccc(Nc2nccc(Nc3cccc(C(F)(F)F)c3)n2)c1)C1CC1, the residual activity was 101%.
Molecule O=c1c2ccccc2[nH]c(=S)n1CCN1CCC(=C(c2ccc(F)cc2)c2ccc(F)cc2)CC1 has a residual activity of 106%.
Ic1cccc(CSc2nnc(-c3ccncc3)o2)c1 was tested, and the residual activity was 89%.
O=C1NC(=O)/C(=C/c2ccc3c(c2)OC(F)(F)O3)S1 showed a residual activity of 94%.
Cc1ccc(NC2=CC(=O)c3sc(C)nc3C2=O)cc1 was tested, and the residual activity was 89%.
Work on CC(=O)O/N=C1\C(=C2\C(=O)Nc3cc(Br)ccc32)Nc2ccccc21 yielded a residual activity of 87%.

The molecules below were run against T2, Serine/threonine-protein kinase Nek3 (Homo sapiens) (UniProt P51956). Settings: at 1 µM.
T2 sequence (whole entry): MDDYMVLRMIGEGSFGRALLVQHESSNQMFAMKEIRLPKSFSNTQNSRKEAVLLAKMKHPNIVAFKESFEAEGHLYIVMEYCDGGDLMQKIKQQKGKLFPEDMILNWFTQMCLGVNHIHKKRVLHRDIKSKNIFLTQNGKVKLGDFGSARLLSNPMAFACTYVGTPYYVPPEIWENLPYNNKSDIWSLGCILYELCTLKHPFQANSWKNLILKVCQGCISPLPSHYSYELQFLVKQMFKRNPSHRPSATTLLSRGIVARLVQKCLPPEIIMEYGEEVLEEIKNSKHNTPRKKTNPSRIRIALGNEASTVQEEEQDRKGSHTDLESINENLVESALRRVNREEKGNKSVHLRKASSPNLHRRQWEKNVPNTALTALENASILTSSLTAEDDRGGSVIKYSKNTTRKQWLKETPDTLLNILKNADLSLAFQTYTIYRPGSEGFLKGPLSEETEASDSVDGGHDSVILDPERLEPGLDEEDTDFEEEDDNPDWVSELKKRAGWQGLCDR
With CO[C@H]1C[C@@H]2CC[C@@H](C)[C@@](O)(O2)C(=O)C(=O)N2CCCC[C@H]2C(=O)O[C@H]([C@H](C)C[C@@H]2CC[C@@H](O)[C@H](OC)C2)CC(=O)[C@H](C)/C=C(\C)[C@@H](O)[C@@H](OC)C(=O)[C@H](C)C[C@H](C)/C=C/C=C/C=C/1C the residual activity was 113%.
Molecule Nc1nc(Nc2ccc(S(N)(=O)=O)cc2)nn1C(=S)Nc1c(F)cccc1F has a residual activity of 6%.
Molecule O=C1NC(=O)/C(=C\c2ccc3nccnc3c2)S1 has a residual activity of 109%.
With COc1ccc(CNc2nc(N(CCO)CCO)nc3c2ncn3C(C)C)cc1 the residual activity was 71%.
Work on COc1ccc(C(=O)Nc2sc3c(c2C(N)=O)CCCC3)cc1OC yielded a residual activity of 110%.
Work on O=C(Nc1cccc(Nc2cc(Nc3cccc(C(F)(F)F)c3)ncn2)c1)C1CC1 yielded a residual activity of 95%.
With Oc1ccc(Nc2nc(-c3ccc(Cl)cc3)cs2)cc1 the residual activity was 106%.
For COc1ccc(OC)c2c(=S)c3ccccc3[nH]c12, the residual activity was 74%.
For O=C1Nc2cc(Br)ccc2/C1=C1/Nc2ccccc2/C1=N\O, the residual activity was 65%.
Nc1cccc(-c2cc3c(Oc4cccc(O)c4)ncnc3[nH]2)c1 was tested, and the residual activity was 42%.
Molecule Oc1n[nH]c2nnc(-c3c(-c4ccccc4)nn4ccccc34)cc12 has a residual activity of 77%.
For COc1cccc(-c2cc(=O)c3ccccc3o2)c1N, the residual activity was 93%.
Cc1nc2cc3nc(-c4cccs4)cnc3cc2n1C was tested, and the residual activity was 114%.
For O=Nc1c(-c2c(O)[nH]c3ccccc23)[nH]c2ccccc12, the residual activity was 86%.
Work on O=C1c2ccccc2-[n+]2ccc3c([nH]c4ccccc43)c21 yielded a residual activity of 88%.
With CNc1cc2c(Nc3cccc(Br)c3)ncnc2cn1 the residual activity was 106%.
O=c1cc(-c2cccc3c2Sc2ccccc2S3)oc(N2CCOCC2)c1 gave a residual activity of 92%.
In the case of C[C@@H](N)[C@H]1CC[C@H](C(=O)Nc2ccncc2)CC1, the residual activity is reported as 120%.
Cc1nc(-c2ccccc2)c(-c2ccncc2)o1 gave a residual activity of 102%.
CCC(=O)Nc1ccc2ncnc(Nc3cccc(Br)c3)c2c1 showed a residual activity of 109%.
With Cn1cnc2cc3c(Nc4cccc(Br)c4)ncnc3cc21 the residual activity was 111%.
CC(C)n1cnc2/c(=N/c3cccc(Cl)c3)nc(NCCO)[nH]c21 was tested, and the residual activity was 76%.
Oc1c2ccccc2c2c3c(cccc13)N=N2 was tested, and the residual activity was 70%.
COc1cc2ncnc(Nc3ccc(O)c(Br)c3)c2cc1OC showed a residual activity of 106%.
Work on N#C/C(=C(\N)Sc1ccc(N)cc1)c1ccccc1C(F)(F)F yielded a residual activity of 75%.
CCOc1cc2ncnc(Nc3cccc(Br)c3)c2cc1OCC showed a residual activity of 118%.
O=C1NC(=O)c2c1c1c3ccccc3[nH]c1c1[nH]c3cc(Br)ccc3c21 was tested, and the residual activity was 85%.
Molecule CC#CC(=O)Nc1cc2c(Nc3ccc(F)c(Cl)c3)ncnc2cn1 has a residual activity of 107%.
NC(=O)c1ccc2[nH]c(-c3ccc(Oc4ccc(Cl)cc4)cc3)nc2c1 gave a residual activity of 75%.
Molecule O=C(Nc1cccc(Nc2nccc(Nc3cccc(C(F)(F)F)c3)n2)c1)C1CC1 has a residual activity of 88%.
For O=c1c2ccccc2[nH]c(=S)n1CCN1CCC(=C(c2ccc(F)cc2)c2ccc(F)cc2)CC1, the residual activity was 104%.
Ic1cccc(CSc2nnc(-c3ccncc3)o2)c1 showed a residual activity of 84%.
O=C1NC(=O)/C(=C/c2ccc3c(c2)OC(F)(F)O3)S1 showed a residual activity of 117%.
Molecule Cc1ccc(NC2=CC(=O)c3sc(C)nc3C2=O)cc1 has a residual activity of 81%.
With CC(=O)O/N=C1\C(=C2\C(=O)Nc3cc(Br)ccc32)Nc2ccccc21 the residual activity was 82%.
